Screening results as filed in PubChem BioAssay.
ALDH1A1 inh = inhibitors of human aldehyde dehydrogenase 1A1; Potency, µM (highest dose often 75.3 µM), for the others: at the highest dose activity, negative = inhibition, most hits filed as inhibitors; P00352; actives 7.3% (n = 220,000); Purified ALDH1A1, NADH fluorescence, propionaldehyde substrate; active = well fitted inhibition curve with a large enough effect, not every such curve was filed as active; inconclusive = small, poorly fitted or top-dose-only effect, or another doubt; inactive = no such curve, though single readings can be large or run the other way;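 note: potency is the fitted concentration of half-maximal effect; plate controls were no enzyme wells and a reference inhibitor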
HTT ATP protect = protects HTT-Q103 PC12 cells, measured by ATP; PC12 HTT-Q103 induced, cytoprotection, ATP luminescence, 40 h; AID 1471; actives 0.14% (n = 230,000); Potency, µM (highest dose often 56.4 µM), for the others: cytoprotection (ATP increase), actives largely listed as activators; note: potency is the fitted concentration of half-maximal effect; % of control where 0% means no effect; nearly all actives have a fitted effect of over 45% in size
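Readout: ATPlite luminescence (ATP level). Model: stable PC12, inducible Htt exon1 Q103-GFP. Inducer: tebufenozide, 100 nM final. Compounds: dose series. No G418 in medium.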
HPGD block = HPGD (human) dehydrogenase inhibition; purified HPGD, NADH fluorescence kinetic, PGE2 substrate; Potency, µM, without a hit: at the top dose activity change, negative = inhibition, most hits filed as inhibitors; P15428; actives 4.3% (n = 150,000); active = well fitted inhibition curve with a large enough effect, not every such curve was filed as active; inconclusive = small, poorly fitted or top-dose-only effect, or another doubt; inactive = no such curve, though single readings can be large or run the other way; note: potency is the fitted concentration of half-maximal effect; % is set by controls: 0 for no effect and ±100 for the full control effect
Target sequence (P15428 whole entry, looked up): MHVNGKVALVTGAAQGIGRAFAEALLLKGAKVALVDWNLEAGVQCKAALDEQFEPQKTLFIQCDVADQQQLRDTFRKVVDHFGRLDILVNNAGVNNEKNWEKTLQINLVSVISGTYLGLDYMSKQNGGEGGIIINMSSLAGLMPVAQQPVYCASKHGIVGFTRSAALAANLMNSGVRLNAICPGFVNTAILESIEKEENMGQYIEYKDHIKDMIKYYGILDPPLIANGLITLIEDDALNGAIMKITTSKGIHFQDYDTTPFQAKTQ
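20 nM HPGD preincubated 15 min at room temperature with compound in 50 mM Tris-HCl pH 8, 0.01% Tween 20. Started with 1 mM NAD+ and 30 uM prostaglandin E2; NADH fluorescence (360/450 nm) read 5 times over 30-s intervals, last minus first.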
RGS12 GoLoco inh = blocks human Gai1 binding to RGS12 GoLoco peptide, red readout; actives 0.44% (n = 230,000); Potency, µM (top dose mostly 61.6 µM), inactives show top-dose activity, negative = inhibition, most hits filed as inhibitors; Gai1:RGS12 GoLoco peptide FP, rhodamine, 10 min; active = well fitted inhibition curve with a large enough effect, not every such curve was filed as active; inactive = no such curve, though single readings can be large or run the other way; note: potency is the fitted concentration of half-maximal effect; % is set by controls: 0 for no effect and ±100 for the full control effect; nearly all actives have a fitted effect of over 30% in size
Target sequence (P63096 whole entry, looked up): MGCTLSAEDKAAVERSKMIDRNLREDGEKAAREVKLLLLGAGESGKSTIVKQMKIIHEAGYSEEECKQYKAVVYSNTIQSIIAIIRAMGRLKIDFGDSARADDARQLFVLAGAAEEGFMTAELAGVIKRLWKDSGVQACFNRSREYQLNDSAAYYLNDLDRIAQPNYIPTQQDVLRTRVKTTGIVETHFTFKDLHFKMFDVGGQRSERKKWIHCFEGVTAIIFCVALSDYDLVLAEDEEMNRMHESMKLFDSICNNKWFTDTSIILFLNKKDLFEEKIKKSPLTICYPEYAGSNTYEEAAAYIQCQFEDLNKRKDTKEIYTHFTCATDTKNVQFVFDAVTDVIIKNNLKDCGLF
PNC inhibitor = inhibitors of perinucleolar compartment assembly; PC3M PTB-GFP, PNC prevalence imaging, 16 h; hits give low values; activity change (PNC), negative = inhibition, % at 10 µM; actives 3.1% (n = 140,000); AID 2417;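 active = readout at or below -70, meaning at least 70% loss of cells showing the perinucleolar compartment, a nuclear body marking cancer cells; inconclusive = readout between -30 and a set limit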;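 note: plate controls were DMSO wells for no effect and camptothecin positive control wells for full effect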
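Compounds are pinned in duplicate onto adhered PC3M cells stably expressing GFP-tagged PTB and incubated 16 h at 37 C. Cells are then fixed, nuclei stained with Hoechst, and PNC-positive cells counted.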
HTT aggregate = mutant huntingtin aggregation inhibition. PC12 HttQ103-GFP aggregates, Acumen cytometry, 40 h. AID 1688. Potency, µM (top dose mostly 46.1 µM), inactives show at the top dose activity change, negative = inhibition, usual class: inhibitors. actives 1.1% (n = 220,000); note: potency is the fitted concentration of half-maximal effect; % is set by controls: 0 for no effect and ±100 for the full control effect; nearly all actives have a fitted effect of over 60% in size
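Multiplexed with ATP-based cell death, this channel scores GFP aggregates in PC12 cells expressing inducible HTTex1-Q103-GFP. Induction used 100 nM tebufenozide; compounds were tested in concentration series.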
Numbers without * were called inactive; ? = inconclusive; . = no result given; [ ] = another dose, or the depositor's remark. Sampled rows, rich in hits. Any-hit rate of the full collection: about 11%. Unless noted, calls come from the whole dose curve; as a rule, active = well fitted curve in the direction sought with a large enough effect; inconclusive = small, poorly fitted or top-dose-only effect, or another doubt; inactive = no such curve, though single readings can be large; an effect the other way counts as inactive or inconclusive.

SMILES	ALDH1A1 inh	HTT ATP protect	HPGD block	RGS12 GoLoco inh	PNC inhibitor	HTT aggregate
COC(=O)[C@@]1(Cc2ccc(F)cc2)[C@H]2c3cc(C(=O)N(C)C)n(Cc4ccc(O)c(OC)c4)c3C[C@H]2CN1C(=O)c1ccccc1	-9%	17%	-1%	0%	.	.
COc1ccc(N2C(=O)CC(Sc3n[nH]c(-c4cccc(C)c4)n3)C2=O)cc1 (stereo not given)	.	-17%[10 µM]	.	-34%	.	-2%[9.22 µM]
Cn1ncc(N=Cc2ccccc2[N+](=O)[O-])c1C(N)=O	.	6%[10 µM]	.	6%	.	-5%[9.22 µM]
CC(C)C[C@@H](CC(=O)N[C@@H](CCC(=O)O)CC(=O)O)NC(=O)[C@@H]1CNCC[C@H]1NC(=O)C[C@@H](NC(=O)C[C@H](Cc1ccccc1)NC(=O)[C@@H]1CNCC[C@H]1N)C(C)C	?	-1%[1.9 µM]	-12%	-3%	.	.
CNc1cc(-c2ccccc2C(F)(F)F)ncn1	3%	5%	.	6%	.	.
CCN1CCN(c2c(C(=O)c3ccc(OC)cc3)cnc3ccccc23)CC1	2.8µM*	17%	.	-1%	.	28%
COc1ccc(CCNC(=O)c2c(C)nc3ccccn23)cc1	-11%	-1%	.	1%	.	-8%
CC(Oc1ccccc1Cl)c1nnc(N)s1 (stereo not given)	7%	10%	-8%	-7%	-117*	-5%
O=c1[nH]c2ccc(NC(=S)Nc3ccccc3Cl)cc2[nH]1	6.3µM*	6%	22µM*	6%	18	-8%
CCOc1cc(/C=C2/C(=N)N3OC(C)=CC3=NC2=O)ccc1OC(=O)c1ccco1	10µM*	1%	.	-5%	.	26%
CC(=O)c1c(C)n(-c2ccccc2)c2ccc(OCC(N)=O)cc12	0%	-5%[10 µM]	.	-2%	.	-23%[9.22 µM]
CC(C)C(=O)Nc1cccc(C(=O)N2CCCCC2C)c1 (stereo not given)	7%	-5%	-10%	-7%	-6	10µM*
CCOC(=O)c1ccc(NC(=S)NC2CCCC2)cc1	1%	.	-1%	6%	-29	7%
NNC(=O)CCn1c2ccccc2c2ccccc21	2%	9%[10 µM]	.	16%	.	5%[9.22 µM]
Cc1nc2ccccn2c1C(=O)NN	2.2µM*	1%[10 µM]	.	.	23	-5%
O=C(NC(=S)N1CCN(Cc2ccccc2)CC1)c1ccco1	?	-8%	.	-1%	.	-2%
O=C(Cn1cc2c(n1)CCCC2)NCc1cccs1	16%	3%	?	13%	7	4%
COCCNC(=O)c1cc(Br)ccc1Cl	3%	-6%	22µM*	-7%	27	-3%
COCCCNCCCOc1ccc(Cl)cc1C(C)(C)C	-6%	.	-10%	12%	6	7.9µM*
CC(C)Cn1c(SC(C)C(=O)Nc2ccc3c(c2)OCCO3)nc2ccccc2c1=O (stereo not given)	16µM*	17%[10 µM]	-14%	9%	-1	-9%
CC(C)NC(=O)COC(=O)c1cc(Br)ccc1Cl	-5%	-9%[1.9 µM]	22µM*	-22%	-1	3%
O=C(NC(=S)Nc1ccc(S(=O)(=O)N2CCCC2)cc1)C1CC1	20µM*	-42%	.	14%	.	24%
O=C(COc1ccccc1)Nc1sc2c(c1C(=O)NCc1cccnc1)CCCC2	20µM*	4%[10 µM]	-12%	9%	21	-6%
COc1ccc2c(c1)c(=O)cc(-c1ccccc1)n2C	?	2%[10 µM]	?	4%	-4	16%
Cc1ccc(-c2nc3cccnc3s2)cc1NS(=O)(=O)c1ccc2c(c1)OCCO2	?	-4%[10 µM]	?	26%	-108*	-20%
SMILES	ALDH1A1 inh	HTT ATP protect	HPGD block	RGS12 GoLoco inh	PNC inhibitor	HTT aggregate
CCOc1cc(/C=N/NC(=O)c2cc(-c3cccc(OC)c3)n[nH]2)ccc1O	?	.	-25%	.	.	.
CCOC(=O)NCC(C#CCN(CC)CC)N(CC)CC (stereo not given)	0%	3%[10 µM]	-1%	4%	-93*	11%
C=CCn1c(SCC(=O)NC23CC4CC(CC(C4)C2)C3)nc2cc(C(=O)O)ccc2c1=O	13µM*	4%	.	-2%	.	13%
CCOC(=O)c1ccc(NC(=O)CN2CCc3ccccc3C2)cc1	14µM*	-15%	-26%	12%	-12	1%
Cc1ccnc(NC(=O)CCC(=O)N(CC(=O)NCc2ccccc2)Cc2cccs2)c1	16µM*	?	.	9%	.	-15%
CCN(C(=O)COC(=O)c1nn(-c2ccccc2)c(=O)c2ccccc12)C1CCS(=O)(=O)C1 (stereo not given)	.	-4%[10 µM]	.	-1%	.	-12%[9.22 µM]
N#CCSc1nnc(COc2cccc3ccccc23)n1-c1cccc(Cl)c1	-7%	-6%[10 µM]	-5%	6%	-80*	?
CCOC(=O)c1c(N)sc(C(=O)N2CCCCCC2)c1C	?	-24%	.	.	-6	-22%
COCCCNCCOCCOc1ccccc1-c1ccccc1	-1%	-6%[10 µM]	-1%	5%	-17	14%
Cn1cc(C=C2C(=O)CC(C)(C)CC2=O)c2ccccc21	1.3µM*	.	-10%	13%	15	0.025µM*
CCNC(=O)c1sc(=S)n(-c2ccc(C)cc2)c1N	13µM*	-5%	35µM*	2%	15	-14%
CCCCCCSc1nnc(-c2cnn(-c3ccccc3)c2-n2cccc2)n1C	7.1µM*	2%	?	1%	8	?
CC1(CCc2ccccc2)NC(=S)N(c2ccc(Cl)cc2)N1 (stereo not given)	7.1µM*	19%[0.074 µM]	1µM*	-17%	-5	-6%
CCOC(=O)c1ccc(NC(=O)C(C)N2C(=O)c3ccccc3C2=O)cc1 (stereo not given)	?	-16%	-11%	-1%	?	6%
Cc1ccc(S(=O)(=O)NCCCOC(=O)Nc2ccncc2)cc1	16µM*	-11%	-6%	3%	?	-17%
Cc1ccc(O)c(Sc2cc(C)ccc2O)c1	-3%	-2%[0.074 µM]	16µM*	11%	1	-3%
COc1ccc(/C=C/C(=O)Nc2nonc2NC(C)=O)cc1	-3%	6%[10 µM]	?	5%	?	-5%
CCOCCCNc1ncnc2c1[nH]c1ccccc12	?	-8%	?	4%	31	10µM*
